Inconclusive results are not listed. The source made the active and inactive calls. Rule for the calls, unless noted: active = hit-call score of the fitted dose curve at least 0.9, where 1 is the maximum; inconclusive = response in the unintended direction; inactive = score below 0.9.

Experiment [1] in a line: TOX21_p53_BLA_p2_viability: Viability Assessment in the Tox21 HCT-116 p53 Agonism Beta-lactamase Assay, Phase 2 (AID 2283591).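 Note: compound exposure lasted 16 h at 37 °C; actives lower the ATP signal meaning cytotoxicity.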 The gist of the method: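 HCT-116 p53-bla cells (4000/well) rested 5 h at 37C, then received compounds in DMSO (217-fold dilution) for 16 h at 37C, 5% CO2. After the CCF4 read, CellTiter-Glo was added; ATP luminescence was read after 30 min at room temperature.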

In experiment [2] the target is Cellular tumor antigen p53 (Homo sapiens) (UniProt P04637). Briefly: TOX21_p53_BLA_p2_ratio: Tox21 HCT-116 p53 Agonism Beta-lactamase Assay, Ratio, Phase 2 (AID 2283592). The procedure, abridged:
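Cleaved-to-uncleaved substrate ratio (460 vs 530 nm) measured in HCT116 cells with an inducible beta-lactamase reporter linked to p53 activity. Compounds incubated 16 h at 37C before 2 h room-temperature CCF4-AM loading.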

Experiment [3] in a line: TOX21_p53_BLA_p3_viability: Viability Assessment in the Tox21 HCT-116 p53 Agonism Beta-lactamase Assay, Phase 3 (AID 2283593).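 Note: cells exposed to compound for 16 h before reading.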 The gist of the method: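 HCT-116 cells (4000/well) rested 5 h at 37C, then got DMSO compounds by pin tool (217-fold dilution) for 16 h at 37C, 5% CO2. After the bla read, CellTiter-Glo was added and luminescence read at 30 min, room temperature.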

The target of experiment [4] is Cellular tumor antigen p53 (Homo sapiens) (UniProt P04637). Briefly: TOX21_p53_BLA_p3_ratio: Tox21 HCT-116 p53 Agonism Beta-lactamase Assay, Ratio, Phase 3 (AID 2283596). The gist of the method:
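Cells were seeded at 4000/well, rested 5 h at 37C, then dosed with DMSO compound solutions (217-fold dilution) for 16 h. CCF4-AM substrate was loaded for 2 h at room temperature, and the 460/530 nm emission ratio was fitted for gain of signal versus DMSO.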

Experiment [5] shares this target. Description: TOX21_p53_BLA_p5_ratio: Tox21 HCT-116 p53 Agonism Beta-lactamase Assay, Ratio, Phase 5 (AID 2283599). The procedure, abridged: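 HCT-116 cells carrying a p53-inducible beta-lactamase reporter were seeded at 4000 cells/well and dosed after 5 h with compound in DMSO (217-fold dilution). After 16 h at 37C, CCF4-AM substrate was added for 2 h, and the 460/530 nm emission ratio was scored as gain-of-signal versus DMSO.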

A short description of experiment [6]: TOX21_p53_BLA_p5_viability: Viability Assessment in the Tox21 HCT-116 p53 Agonism Beta-lactamase Assay, Phase 5 (AID 2283600). The procedure, abridged:
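Viability is taken from cellular ATP content, measured by luciferase luminescence in the same wells after the beta-lactamase ratio read. Cells are seeded at 4000 per well and exposed to DMSO-dissolved compounds, diluted 217-fold, for 16 h.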

The target in experiment [7] is Cellular tumor antigen p53 (Homo sapiens) (UniProt P04637). Description: TOX21_p53_BLA_p4_ratio: Tox21 HCT-116 p53 Agonism Beta-lactamase Assay, Ratio, Phase 4 (AID 2283601). The procedure, abridged:
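HCT116 cells carrying an inducible beta-lactamase reporter were plated at 4000 cells/well, rested 5 h, then exposed to compounds in DMSO (217-fold dilution) for 16 h at 37C. CCF4-AM substrate was loaded 2 h at room temperature; 460/530 nm emission ratio scored gain-of-signal versus DMSO.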

The nature of experiment [8]: CCTE_Harrill_HTTr_Viability_MCF7: CCTE's 6-hour Cell Viability Assessment for the High-Throughput Transcriptomics (HTTr) Platform, in MCF-7 cells cultured in DMEM + 10% fetal bovine serum, Harrill Lab (AID 2284010; active = hit-call score of the fitted dose curve at least 0.9, where 1 is the maximum; inactive = score below 0.9). The gist of the method: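 Eight-point concentration series, six-hour exposure. Propidium iodide exclusion imaged to assess membrane integrity as a cytotoxicity readout; bidirectional fitting was done with DMSO as negative control and activity baseline.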

A short description of experiment [9]: CCTE_Harrill_HTTr_Apoptosis_MCF7: CCTE's 6-hour Apoptosis Assessment for the High-Throughput Transcriptomics (HTTr) Platform, in MCF-7 cells cultured in DMEM + 10% fetal bovine serum, Harrill Lab (AID 2284011; active = hit-call score of the fitted dose curve at least 0.9, where 1 is the maximum; inactive = score below 0.9). The procedure, abridged:
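Cells are dosed with test chemicals at eight concentrations and imaged 6 hours later for caspase-3/7 activity using a green fluorogenic detection reagent. Activity is fitted in both directions against DMSO controls.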

A short description of experiment [10]: CCTE_Harrill_HTTr_CellCount_MCF7: CCTE's Cell Proliferation Assessment for the High-Throughput Transcriptomics (HTTr) Platform, Harrill Lab (AID 2284012).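 Note: count of Hoechst-stained nuclei per well by high-content imaging in MCF-7 cells; cells exposed to compound for six hours; intended direction is loss of nuclei count meaning fewer cells.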 The gist of the method:
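For this full-screen endpoint, MCF-7 cultures received eight compound dilutions for six hours. Well nuclei counts from Hoechst imaging were analyzed relative to DMSO.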

Chain of Cellular tumor antigen p53 (Homo sapiens) (P04637 whole entry, looked up): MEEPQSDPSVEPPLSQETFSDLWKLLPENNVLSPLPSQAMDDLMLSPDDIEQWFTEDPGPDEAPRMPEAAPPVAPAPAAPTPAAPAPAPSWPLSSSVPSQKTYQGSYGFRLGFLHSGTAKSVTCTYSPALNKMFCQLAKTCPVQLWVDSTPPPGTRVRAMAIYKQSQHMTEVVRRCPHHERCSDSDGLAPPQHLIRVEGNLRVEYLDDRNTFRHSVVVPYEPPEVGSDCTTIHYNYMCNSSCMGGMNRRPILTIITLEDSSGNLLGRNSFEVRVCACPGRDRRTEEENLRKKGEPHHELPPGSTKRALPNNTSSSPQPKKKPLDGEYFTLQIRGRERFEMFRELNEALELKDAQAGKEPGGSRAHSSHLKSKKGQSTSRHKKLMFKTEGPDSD

As to `COC(=O)[C@H]1[C@H]2C[C@H]3c4[nH]c5ccccc5c4CCN3C[C@H]2CC[C@@H]1O`, the molecule was classed as inactive in experiment [1], in experiment [2], in experiment [3], in experiment [4] and in experiment [5].
In the case of `C=CC(=O)Nc1cc2c(Nc3ccc(F)c(Cl)c3)ncnc2cc1OCCCN1CCOCC1`, the call in experiment [1], in experiment [2], in experiment [5] and in experiment [6] was inactive. Besides, the concentration at half-maximal activity (AC50) (commonly the midpoint of the concentration-response curve, whichever way the signal moves) in experiment [3] is 38.7 µM (active); in experiment [4], 25.4 µM (active); in experiment [7] it was 7.82 µM (active).
As for `NCCc1cnc[nH]1`, the call in experiment [1], in experiment [2], in experiment [3], in experiment [4], in experiment [5] and in [6] was inactive. Also, the outcome in experiment [7] was inactive.
As for `O=C1Nc2ccccc2C1=O`, the molecule was classed as inactive in experiment [1], in experiment [2], in [3], in [4], in experiment [5] and in experiment [6].
Regarding `CCOC(=O)Cn1cccc1-c1nc(-c2ccc(OC)cc2)c(-c2ccc(OC)cc2)s1`, the result in experiment [1], in experiment [2], in experiment [3], in experiment [5], in experiment [6] and in experiment [7] was inactive. The AC50 in experiment [4] was 40.9 µM (active).
As for `CC=C1[C@H]2C=C(C)C[C@]1(N)c1ccc(=O)[nH]c1C2`, the molecule was called inactive in [1], in experiment [2], in [3], in experiment [4], in experiment [5] and in experiment [6].
For the molecule `CC(C)(c1ccc(Oc2ccc3c(c2)C(=O)OC3=O)cc1)c1ccc(Oc2ccc3c(c2)C(=O)OC3=O)cc1`, the molecule was called inactive in [1], in experiment [2], in [3], in [4] and in experiment [5].
Take `CCN(CC)c1ccc(N)cc1`: the molecule was called inactive in experiment [1], in experiment [3], in experiment [5] and in experiment [6]. Besides, the figures for the AC50 in experiment [2], in [4] and in [7] were 31.2 µM (active), 69.7 µM (active) and 73.4 µM (active), respectively.
For the molecule `CCN(CC)CCOC(=O)c1cccnc1`, the outcome in [1], in experiment [2], in [3], in [4], in experiment [5] and in [6] was inactive.
Turning to `CCCCCCCCCCCCCCNCCO`, the call in experiment [1], in [2], in [3], in experiment [4], in experiment [5] and in experiment [6] was inactive.
For the molecule `COc1cc(C(=O)NCc2ccc(OCCN(C)C)cc2)cc(OC)c1OC`, the call in experiment [1], in experiment [2], in experiment [3], in [4], in [5] and in experiment [6] was inactive. Moreover, the outcome in experiment [7] was inactive.
Consider `CCCNC(C)C(=O)Nc1ccccc1C` (stereo unspecified), for which the molecule was classed as inactive in experiment [1], in experiment [2], in experiment [3], in [4] and in experiment [5].
In the case of `C=C(C)c1ccccc1`, the outcome in experiment [1], in experiment [2], in experiment [3], in [4], in experiment [5] and in experiment [6] was inactive. Further, the outcome in experiment [7] was inactive.
As to `C[C@@H](O)[C@H]1C(=O)N2C(C(=O)[O-])=C(SC3Cn4cnc[n+]4C3)[C@H](C)[C@H]12` (stereo partly specified), the call in experiment [1], in experiment [2], in experiment [3], in experiment [4], in experiment [5] and in [6] was inactive.
`C=CC(=O)OCCOc1ccccc1`: the result in experiment [1], in experiment [2], in [3], in experiment [4], in [5] and in experiment [6] was inactive. In [7], the outcome was inactive.
For `CCc1nnc(NS(=O)(=O)c2ccc(N)cc2)s1`, the result in experiment [1], in experiment [2], in experiment [3], in [4], in [5] and in experiment [6] was inactive.
Take `CC(C)OC(=O)OCOP(=O)(CO[C@H](C)Cn1cnc2c(N)ncnc21)OCOC(=O)OC(C)C`: the result in [1], in experiment [2], in experiment [3], in experiment [4], in experiment [5] and in experiment [6] was inactive. Further, the result in experiment [7] was inactive.
For the molecule `CO[C@@H]1[C@H](OC(=O)/C=C/C=C/C=C/C=C/C(=O)O)CC[C@]2(CO2)[C@H]1[C@@]1(C)O[C@@H]1CC=C(C)C`, the outcome in experiment [1], in experiment [2], in experiment [3], in [4], in experiment [5] and in experiment [6] was inactive. Also, the result in experiment [7], in experiment [8] and in experiment [9] was inactive.
Take `CCc1ccc(S(=O)(=O)O)cc1`: the molecule was classed as inactive in experiment [1], in experiment [2], in experiment [3], in experiment [4], in [5] and in experiment [6]. For the same molecule, the outcome in experiment [7] was inactive.
Turning to `CCCCc1nc(Cl)c(CO)n1Cc1ccc(-c2ccccc2-c2nn[nH]n2)cc1`, the molecule was classed as inactive in experiment [1], in experiment [2], in experiment [3], in experiment [4], in [5] and in [6]. The result in experiment [7] was inactive.
Consider `CC1=C(C(=O)OC(C)C)C(c2cccc([N+](=O)[O-])c2)C(C(=O)OC2CN(C(c3ccccc3)c3ccccc3)C2)=C(N)N1` (stereo unspecified), for which the half-maximal activity concentration (AC50) in experiment [1] was 10.3 µM (active); in experiment [2], 18.3 µM (active); in experiment [3] it was 9.2 µM (active); in [4], 17.7 µM (active); in experiment [5], 43.6 µM (active); in experiment [6], 38 µM (active). Besides, in [7], the concentration at half-maximal activity (AC50) was 43.5 µM (active).
`C#C[C@]1(OC(C)=O)CC[C@H]2[C@@H]3CCC4=C/C(=N/O)CC[C@@H]4[C@H]3CC[C@@]21CC`: the concentration at half-maximal activity (AC50) in [1] was 37.2 µM (active); in [2] it was 40.4 µM (active); in experiment [3], 38.7 µM (active); in experiment [4], 42.8 µM (active); in experiment [5], 40.6 µM (active); in experiment [6], 37.1 µM (active). Moreover, the half-maximal activity concentration (AC50) in experiment [7] was 39.5 µM (active).
Regarding `CC(C)C[C@H](NC(=O)[C@@H](COC(C)(C)C)NC(=O)[C@H](Cc1ccc(O)cc1)NC(=O)[C@H](CO)NC(=O)[C@H](Cc1c[nH]c2ccccc12)NC(=O)[C@H](Cc1cnc[nH]1)NC(=O)[C@@H]1CCC(=O)N1)C(=O)N[C@@H](CCCN=C(N)N)C(=O)N1CCC[C@H]1C(=O)NNC(N)=O`, the result in [1], in experiment [2], in [3], in [4], in experiment [5] and in [6] was inactive. Moreover, the outcome in experiment [7] was inactive.
Take `O=C(OOC(=O)c1ccccc1)c1ccccc1`: the call in [1], in experiment [2], in experiment [3], in experiment [4], in experiment [5] and in experiment [6] was inactive. Also, the outcome in experiment [7], in experiment [8], in experiment [9] and in experiment [10] was inactive.
As for `O=c1[nH]c(=O)n([C@H]2C[C@H](O)[C@@H](CO)O2)cc1I`, the call in experiment [1], in experiment [2], in experiment [3], in experiment [4], in [5] and in experiment [6] was inactive. The outcome in [7] was inactive.
As to `C=CC(OCC)OCC`, the molecule was called inactive in [1], in [2], in experiment [3], in experiment [4], in experiment [5] and in experiment [6]. Besides, the outcome in experiment [7] was inactive.
Take `O=[N+]([O-])c1cc(C2CCCCC2)c(O)c([N+](=O)[O-])c1`: the call in experiment [1], in experiment [3], in experiment [5], in experiment [6] and in experiment [7] was inactive. Besides, the figures for the AC50 in experiment [2] and in [4] were 1.77 µM (active) and 0.902 µM (active), respectively.
Consider `NC(=S)N=Nc1ccc(NN=C(N)N)cc1`, for which the call in experiment [1], in [2], in experiment [3], in [4], in [5] and in experiment [6] was inactive. In [7], the result was inactive.
On to `Cc1c(Cl)cccc1Nc1ccccc1C(=O)O`, for which the concentration at half-maximal activity (AC50) in experiment [1] is 5.79 µM (active); in experiment [2], 19.4 µM (active); in experiment [3] it was 23 µM (active); in [4], 21.1 µM (active); in experiment [5], 21.6 µM (active); in experiment [7], 17.7 µM (active). The result in experiment [6] was inactive.
